Drawing on PubChem BioAssay AID624300 (Southern Research Specialized Biocontainment Screening …, 2012), this text covers outcome for 74 molecules.

Among all 2,400 compounds or so, about 360 (15%) were called active.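 How the source made its calls: active means viability falls under 70% at one or more tested concentrations, taken as toxicity; inactive means viability stays over 70% at every dose.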 These entries were drawn from the full list. Results with a measured potency or affinity are listed apart.

The assay can be described thus: viability loss in HeLa cells – cytotoxicity control for MgcRacGAP inhibitor project, dose response (AID 624300). The settings on record: CellTiter-Glo luminescence, 24 h; series mostly up to 100 µM.
For the molecule `CCCCn1c(C)cc2cc(O)ccc21`, the call was inactive.

As for `COc1ccc(N2CCN(C(=O)c3ccccc3N(C)S(=O)(=O)c3ccccc3)CC2)cc1`, the molecule was classed as inactive. Turning to `COc1cc(CNCc2cc(OC)c(OC)c(OC)c2)cc(OC)c1`, the call was inactive. Take `COc1cc2c(cc1NCc1ccc3c(c1)OCO3)oc1ccccc12`: the call was inactive. On to `CCc1cc(/C(Cc2cscn2)=N\O)c(O)cc1O`, for which the call was inactive. Take `CCN(CC)c1ccc(NC(=O)COC(=O)CCc2cc(OC)c(OC)c(OC)c2)cc1`: the outcome was inactive. With `O=C(CN1CCN(C/C=C/c2ccccc2)CC1)Nc1ccccc1C(=O)NC1CC1`, the molecule was classed as inactive. Take `CCn1c2ccccc2c2cc(NC(=O)CNC)ccc21`: the call was inactive. With `COc1cc(CNCc2ccccc2C(F)(F)F)cc(OC)c1` the entry was “inactive”.

On to `CCn1c2ccccc2c2cc(N)ccc21`, for which the result was inactive. `COc1ccccc1CNCC(=O)NCc1ccc(C)cc1`: the molecule was called inactive. Turning to `COc1ccc(/C=N\NC(=O)c2ccc(=O)[nH]n2)cc1O`, the molecule was classed as inactive.

In the case of `O=C(c1cccc(F)c1)N1CCN(C2CCCCC2)CC1`, the call was inactive. With `CN(C)CCCNc1ncnc2sc(-c3ccccc3)cc12` the entry was “inactive”; with `Cc1cc(C)c(OCCCCN2CCC(C)CC2)c(Br)c1`, “inactive”. Consider `O=C(CN1CCN(c2ccc(O)cc2)CC1)NC(=O)NCc1ccco1`, for which the call was inactive. As for `COc1cc(/C=N\NC(=O)CNC(=O)C2COc3ccccc3O2)ccc1O` (centres undefined), the outcome was inactive. To `Oc1ccc(C2=Nn3c(nnc3-c3ccco3)SC2)cc1O` belongs “inactive”.

As for `CCN(CC)c1ccc(NC(=O)COC(=O)CCC(=O)c2cccs2)cc1`, the molecule was called inactive. For the molecule `O=C(Cc1coc2cc(O)ccc12)NNC(=O)c1cccs1`, the call was inactive. `CN(C)c1ccc(C(=O)NC2(N3CCC3=O)CCCC2)cc1`: the molecule was called inactive. To `Cc1ccc(Nc2c(-c3ccco3)nc3ccccn23)cc1` belongs “inactive”; to `Cc1ccn2c(NC3CCCC3)c(-c3ccncc3)nc2c1`, “inactive”; to `O=CNc1ccc2c(c1)Cc1cccc(NC=O)c1-2`, “inactive”. Turning to `O=C(CNCc1ccco1)Nc1ccc(Oc2ccccc2)cc1`, the result was inactive. To `Cc1ccccc1OCCn1c(=S)[nH]c2c(N)ncnc21` belongs “inactive”; to `CC1CC(C)CN(CC(=O)NC(c2ccccc2)c2ccccc2)C1` (centres undefined), “inactive”; to `Cc1c(-c2ccccc2)sc(N)c1C(=O)N1CCOCC1`, “inactive”.

Regarding `CCN(CC)c1ccc(NC(=O)C2=CC=CN3CCS(=O)(=O)N=C23)cc1`, the call was inactive. As for `CCOc1cc(/C=C2\N=C3CCCCCN3C2=O)ccc1O`, the molecule was called inactive.

As for `CCOC(=O)C1=C(O)/C(=C\c2ccc(O)c(OCC)c2)N=C1C`, the result was inactive. As for `COc1ccccc1N1CCN(CC(=O)NCC2CCCO2)CC1` (centres undefined), the molecule was called inactive. For the molecule `O=C(CSc1nnnn1-c1ccc(F)cc1)c1ccc(O)c(O)c1`, the outcome was inactive. To `Cc1cc(C)nc(SCC(=O)c2ccc(O)c(O)c2)n1` belongs “inactive”; to `COc1cc(/C=N/NC(=O)c2ccc(N3CCCC3=O)cc2)ccc1O`, “inactive”; to `COc1cccc2cc(C(=O)Oc3ccc(NC(C)=O)cc3)c(=O)oc12`, “inactive”. With `Cc1ccc(C)c(OCC(O)CN2CCC(C)CC2)c1C` (centres undefined) the entry was “inactive”; with `O=S(=O)(c1ccc2ccccc2c1)N1CCN(c2ccc(O)cc2)CC1`, “inactive”; with `Cc1ccc(S(=O)(=O)N2CCN(C(=O)CN3CCN(c4ccc(O)cc4)CC3)CC2)cc1`, “inactive”. `COc1cc(C(=O)N/N=C/c2cn(Cc3ccccc3)c3ccccc23)ccc1O`: the result was inactive.

With `O=C1CCCC(O)=C1C=Nc1ccc(O)cc1`, the outcome was inactive. With `COc1cc(/C=N/N=C2\CC3CCC2(C)C3(C)C)ccc1O` (centres undefined) the entry was “inactive”.

Take `CCN(CC)c1ccc(/C=N/NC(=O)c2cc3ccccc3[nH]2)cc1`: the outcome was inactive.

Take `O=C(C[n+]1ccccc1)N/N=C/c1ccc(O)cc1`: the molecule was classed as inactive.

In the case of `COc1ccc(C)cc1NC(=O)C(NCC(O)c1ccccc1)c1ccccc1` (centres undefined), the molecule was called inactive. With `CCc1nc(Nc2ccc(N3CCN(C(C)=O)CC3)cc2)c2oc3ccccc3c2n1`, the molecule was called inactive. To `CC(=O)N1CCN(c2ccc(NCc3ccccc3)cc2)CC1` belongs “inactive”; to `COc1cc(/C=C/C(=O)OCC(=O)c2ccc(OC(F)F)cc2)ccc1O`, “inactive”; to `CCN(CC)c1ccc(NC(=O)c2ccc3c(c2)OCO3)cc1`, “inactive”. As for `CCN(CC)c1ccc(NC(=O)c2ccc(S(=O)(=O)N3CCOCC3)cc2)cc1`, the outcome was inactive.

As for `C/C=C(\C)CN1CCN(c2ccc(C)cc2)CC1`, the outcome was inactive. Take `N#C/C(=C\c1ccc(N2CCOCC2)o1)c1nc2ccccc2[nH]1`: the molecule was classed as inactive. Turning to `COc1cc(/C=C(\C#N)C(=O)Nc2ccc3c(c2)OCCO3)ccc1O`, the molecule was called inactive. In the case of `COc1cc(/C=C(\C#N)C(=O)c2c[nH]c3ccccc23)cc(OC)c1O`, the call was inactive.

For the molecule `CN1C=CC=C/C1=C(\C#N)c1nc2ccccc2[nH]1`, the call was inactive. To `N#C/C(=C/c1ccc(N2CCOCC2)o1)c1nc2ccccc2[nH]1` belongs “inactive”. To `COc1ccccc1N1CCN(/N=C/c2cc(OC)c(O)c(OC)c2)CC1` belongs “inactive”; to `COc1ccc(CN2CCN(Cc3ccccc3F)CC2)cc1OC`, “inactive”. Consider `CN(c1ccccc1)S(=O)(=O)c1cccc(C(=O)NCCc2ccc(O)c(O)c2)c1`, for which the result was inactive. In the case of `COc1cccc(OC)c1C(=O)N1CCN(Cc2ccc3c(c2)OCO3)CC1`, the outcome was inactive. In the case of `COc1cc(/C=C/C(=O)OCC(=O)N(C)Cc2ccccc2)ccc1O`, the call was inactive.

With `Cc1ccc(C2=NN=C(NC(=O)CSc3nncn3C)SC2)cc1`, the call was inactive. With `COc1cc(/C=N/NC(=O)CC2C(=O)NN=C2C)ccc1O` (centres undefined), the call was inactive. Turning to `CCN(CC)c1ccc(NC(=O)CN2C(=O)NC3(CCc4ccccc43)C2=O)cc1` (centres undefined), the molecule was called inactive. Consider `Nc1ccc(C(=O)c2ccc3c(c2)OCCO3)cc1N`, for which the result was inactive. For the molecule `COc1cc(-c2nc3ccccc3s2)ccc1O`, the result was inactive. On to `Cc1ccc(S(=O)(=O)Nc2nsc(N)n2)cc1`, for which the call was inactive. Take `Oc1ccc(Cc2ccccc2Cl)c(O)c1`: the result was inactive. Turning to `CCOc1cc(/C=N/NC(=O)C(C)Sc2ccccn2)ccc1O` (centres undefined), the result was inactive. To `COc1cc(/C=C/C(=O)OCC(=O)N(CC(C)C)c2c(N)n(Cc3ccccc3)c(=O)[nH]c2=O)ccc1O` belongs “inactive”; to `COc1cc(/C=N\Nc2cc(=O)n(C)c(=O)n2C)ccc1O`, “inactive”; to `COc1ccc(Nc2ccccc2)c(C)c1`, “inactive”. In the case of `O=[N+]([O-])c1cc([N+](=O)[O-])c2nonc2c1Nc1ccccc1O`, the molecule was classed as inactive.

Take `Cc1cc(C)c(C)c(S(=O)(=O)N2CCN(c3ccc(O)cc3)CC2)c1C`: the molecule was called inactive.
